Our source for the growth values is PubChem BioAssay (NCI).

About 83,000 compounds went through this panel and 20% of them were active in at least one assay; those are over-represented in the sample as a whole.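 Treatment: one concentration, 48 hours, 96-well format. Scoring: percent growth, with anything below 10 considered active.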 A number with no mark means an inactive call. Calls of active or inactive are those of the source.

The assay deals with MDA-MB-468 breast. Kind of assay: NCI-60 one-dose screen, 48 h (100 = growth as untreated, 0 = no growth, -100 = all killed). Conditions: 10 µM unless noted.
As to `COc1ccc2nc(Cl)c(Cn3nnc(Cc4ccccc4)n3)cc2c1`, the growth was 29.9%.

With `NC(=S)c1csc(CCNC(=O)c2ccccc2)n1`, the growth was 109%.

Consider `CC(C)=CCc1cc2c(cc1O)C1=C(C(=O)C3=C(C1=O)S(=O)(=O)CCN3)C(C=C(C)C)O2` (centres undefined), for which the growth is -33.5% (active).

For `COc1ccc(/C(=C\c2cc(OC)c(OC)c(OC)c2)C(=O)N2CCCNCC2)cc1`, the growth is 98.1%.
